Values joined by “and” are separate entries in the source; they are usually repeats but may differ in a detail not shown here. Identical values can stand only once. Unmarked numbers belong to inactive results. No stated cut-off is given here; in the data, active means inhibition above about 37%; inactive means the rest.

In the assay the test system is Hepatitis C virus NS3 helicase. Kind of assay: HCV NS3 helicase inhibitors, primary screen, biochemical, fluorescence polarization, LOPAC1280 library (AID 687035). The note with it: Purified HCV NS3 helicase, Cy5-dT15 ssDNA binding fluorescence polarization; stronger effect = higher value; concentration not given here. For orientation: Polarisation of emitted light reports the rotation of a fluorescent probe.
Regarding `C[N+]1(CCCCC[N+]2(C)CCCC2)CCCC1`, the inhibition was 4%.

Consider `Cn1cnc2c1c(=O)[nH]c(=O)n2C`, for which the inhibition was -5%.

Turning to `C=CCc1ccccc1OCC(O)CNC(C)C` (configuration not stated), the inhibition is -4%.

Consider `CCCCC1C(=O)N(c2ccccc2)N(c2ccccc2)C1=O`, for which the inhibition was -4%.

As to `CSc1ccc2c(c1)C(N1CCN(C)CC1)Cc1ccccc1S2` (configuration not stated), the inhibition is -5%.

With `CC(CN(C)C)CN1c2ccccc2CCc2ccccc21` (configuration not stated), the inhibition is -4%.

`O=c1c(O)c(-c2ccc(O)c(O)c2)oc2cc(O)cc(O)c12`: the inhibition was 2%.

For the compound `CCN(CC)CCNC(=O)c1ccc(NC(C)=O)cc1`, the inhibition is -3%.

With `NNc1nncc2ccccc12`, the inhibition was -3%.

As for `Cc1cn[nH]c1`, the inhibition was -3%.

Regarding `C[N+](C)(C)CCCCCC[N+](C)(C)C`, the inhibition was 0% and -2%.

Consider `COc1cc(C(=O)OCCCN2CCCN(CCCOC(=O)c3cc(OC)c(OC)c(OC)c3)CC2)cc(OC)c1OC`, for which the inhibition was -3%.

One may read the inhibition as the drop in the measured response relative to a control, in per cent.

Values taken from PubChem BioAssay.
